Pf Dd2 inh: qHTS Primary assay for Inhibitors of Plasmodium falciparum Dd2 growth in vitro; P. falciparum Dd2 growth, SYBR Green, 72 h; Potency, µM (highest dose often 28.9 µM), hits mostly inhibitors; 120,000 compounds, 4.3% hits; active = well fitted inhibition curve with a large enough effect; also: nearly all actives have a fitted effect of over 65% in size
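Readout: SYBR Green fluorescence, 485 nm excitation, 535 nm emission, after ~16 h lysis at 37C. Before that, Dd2-infected red cells (2.5% hematocrit) grew 72 h with compound, 29 uM top final concentration.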
Each line names hits and unclear results; the compound was inactive in the other large screens. This is one part of a sample in which hits are shown more often than they occur.

Cc1ccc(NC(=O)C2CC(=O)N(c3n[nH]c4ccccc34)C2)nc1 (stereo not drawn)	none
COc1cccc(OCc2cc(C(=O)NC3CCOC(C)(C)C3)n[nH]2)c1 (stereo not drawn)	none
CCC(C)NC(=O)c1sc2nc(C)c(C(=O)Nc3ccc(C)cc3C)c(-c3ccccc3Cl)c2c1N (stereo not drawn)	Pf Dd2 inh 3.16µM
CN(Cc1ccccc1)C(=O)C1(c2ccc(NC(=O)C3CC3)cc2)CCCCC1	Pf Dd2 inh 4.5µM
COc1ccc(CCCN2C(=O)O[C@@H]3CN(c4cc(OC)ncn4)C[C@@H]32)cc1	none
CCCNC(=O)c1cc2sc(C)c(CN3CCCCC3)c2[nH]1	none
Cc1cccc(CNC(=O)C2CC(c3ccc(F)c(C)c3)CN(C(=O)c3ccccc3)C2)c1 (stereo not drawn)	none
O=C(O)C1CCc2nnc(C3CCCN(C(=O)c4ccc5c(c4)OCO5)C3)n21 (stereo not drawn)	none
COc1ccc2cc(CN3CCC(OC)CC3)c(-c3cccc(C)c3)nc2c1	Pf Dd2 inh 10µM
O=C(Nc1ccc2ncnc(N3CCCCC3)c2c1)c1ccc(F)cc1	none
CC(=O)Nc1ccc(CN2CCn3c(nnc3-c3ccc(Cl)cc3)C2)cc1	none
Cc1nc(-c2cn(C3CCCN(C(=O)c4cccc(F)c4)C3)nn2)no1 (stereo not drawn)	none
Cc1ccc([S+](=O)([O-])c2nnn3c2nc(NCc2ccncc2)c2ccccc23)cc1C	none
CN1CC(=O)N(c2ccc(Cl)cc2)Cc2c(NCCCc3ccccc3)ncnc21	none
CN(C)C[C@@H]1CN(c2ccccn2)C[C@H]1NC(=O)c1ccc2c(c1)OCO2	none
CN1CCC(N[C@H]2C[C@@H](Cc3cc(C(C)(C)C)on3)C2(C)C)CC1	Pf Dd2 inh 5.01µM
CCO[C@H]1CN(Cc2cc3c(cc2OC)OCCCO3)C[C@@H]1O	none
CCOc1ccccc1NC(=O)c1c(NC(=O)c2ccncc2)sc2c1CCC(C(C)(C)C)C2 (stereo not drawn)	none
Cc1ccc(C)c(CN2C(=O)C(=O)c3ccccc32)c1	none
CC1=C[C@@H](CNCc2ccncc2)[C@H](C(C)C)C[C@H]1Cc1nnc(C)o1	none
Cc1ccccc1NC(=O)c1c(NC(=O)c2ccccc2)sc2c1CCC2	none
COc1ccc(C2Cn3nnc(-c4nc(-c5ccc(OC)c(F)c5)no4)c3CO2)cc1 (stereo not drawn)	none
COc1cc(F)ccc1-c1ccnc2ncnn12	none
Cc1cccnc1CN(C)c1ccc(C(=O)NCc2noc(C(C)C)n2)cn1	none
N#Cc1cccc(CN2CCc3nc(C(=O)Nc4cccc(C(F)(F)F)c4)oc3CC2)c1	none
Cc1ccc(NC(=O)c2c(NC(=O)C(F)(F)F)sc3c2CCCCC3)cc1	Pf Dd2 inh 4µM
Cc1ccc(CC(=O)N[C@@H]2CN(c3ccncn3)C[C@H]2CO)cc1	none
COc1cc(F)cc(-c2ccc(COc3ccc4c(cnn4CCC(=O)O)c3)cc2)c1	none
Cc1ccc(C2Cn3nnc(-c4noc(-c5ccc(F)cc5)n4)c3CO2)cc1 (stereo not drawn)	none
O=C(Cn1ccn2nc(-c3ccc(F)cc3)c(CO)c2c1=O)Nc1ccc2c(c1)CCC2	none
CCc1ccc(N2C(=O)CSC23C(=O)N(Cc2cccc(F)c2)c2ccccc23)cc1 (stereo not drawn)	none
CCN1CCN(C(c2ccccc2F)c2c(O)cc(C)n(CCOC)c2=O)CC1 (stereo not drawn)	none
O=C(/C=C/c1ccccc1)Nc1cc(-c2nc3ccccc3o2)ccc1Cl	none
COc1ccc(-c2nc(C3CC3)nc3c2CCN(Cc2cc(C)on2)CC3)cc1	Pf Dd2 inh 2.51µM
Cc1nc2c(c(C)nn2-c2ccccc2)c(C)c1CCC(=O)NCCc1ccccc1	none
O=C(NCc1ccc(F)cc1)C1CCN(c2cn[nH]c(=O)c2)C1 (stereo not drawn)	none
O=C(CC1N=C2c3ccccc3N=C(SCc3ccccc3F)N2C1=O)NCc1cccs1 (stereo not drawn)	none
CCN1CCN(CC(=O)NCc2cc(N3CCOCC3)ncn2)CC1	none
COc1ccc(-c2nnc(C[C@@H]3C[C@@H](C(C)C)[C@H](CNCc4ccncc4)C=C3C)o2)cc1	Pf Dd2 inh 3.98µM
Cc1cccc(O[C@H]2COCCN(Cc3nccn3C)C2)n1	Pf Dd2 inh 11µM
O=C1NCc2ccccc2CC12CCCN2Cc1ccc(Cl)s1 (stereo not drawn)	Pf Dd2 inh 10µM
CCn1ccc(C(=O)N2CCc3c(nc(-c4ccc(OC)cc4)[nH]c3=O)C2)n1	none
C[C@H](C(=O)N1CCOCC1)C1CC[C@@]2(C)Cc3sc(-c4ccccc4)nc3[C@@H](C)[C@@H]2[C@H]1O (stereo partly drawn)	none
O=C(Nc1ccc2c(N3CCCCC3)ncnc2c1)c1ccsc1	Pf Dd2 inh 7.08µM
O=C(c1cccnc1OC1CCN(S(=O)(=O)Cc2ccccc2)C1)N1CCOCC1 (stereo not drawn)	none
CNC(=O)c1cc(-c2cnn(C)c2)cc2c1OCCN2Cc1cccnc1	none
COc1ccc(NC(=O)N2C[C@@H]3C[C@H](C2)c2ccc(NC(=O)c4ccccn4)c(=O)n2C3)cc1	none
CCN1c2cc(C(=O)Nc3ccc(C)cc3C)ccc2C(=O)N2CCCCCC21 (stereo not drawn)	none
CCCCOc1ccc(C2=NC(c3cccs3)=Nc3ccc(OC)cc3N2)cc1	none
CCOc1ccc(C2c3c(-c4cc(C)ccc4O)n[nH]c3C(=O)N2Cc2cccnc2)cc1OCC (stereo not drawn)	Pf Dd2 inh 11µM
CCCCCOc1ccc(C2c3c(oc4ccccc4c3=O)C(=O)N2c2nc(C)c(C)s2)cc1OCC (stereo not drawn)	none
CCOC1CCOC2(CCN(C(=O)c3ccn(CC)n3)CC2)C1 (stereo not drawn)	none
COCC(=O)N1C[C@@H]2CCCN3CCC[C@@H]([C@H]23)[C@H]1CCCC(=O)N1CCOCC1	none
CCc1nc2c(c(-c3ccc(OC)cc3)n1)CCN(C(=O)c1ccccc1OC)CC2	none
O=C(NCc1ccccc1)NC[C@H]1Cn2c(-c3ccc(Cl)cc3)cnc2CO1	Pf Dd2 inh 2.82µM
O=C(O)C(Cc1ccco1)n1cc(-c2nccs2)nn1 (stereo not drawn)	none
Cc1ccc(-c2nnc(Nc3cccc(Cl)c3)c3ccccc23)cc1S(=O)(=O)N1CCOCC1	none
COc1cccc(C2C(C(=O)Nc3ccc(Cl)cc3)=C(C)Nc3c(C(=O)Nc4ccccc4)cnn32)c1OC (stereo not drawn)	Pf Dd2 inh 13µM
COc1ccc(-n2ncc(C(=O)N3CCN(C(=O)c4ccco4)CC3)c2C2CCN(C(=O)OC(C)(C)C)CC2)cc1	none
O=C1CCN(C(=O)C2CCC2)CCCC(C(=O)N2CCN(c3ccccn3)CC2)CCN1 (stereo not drawn)	none
CCN1c2cc(C(=O)NCc3cccc(OC)c3OC)ccc2C(=O)N2CCCCCC21 (stereo not drawn)	none
COc1ccccc1Nc1ncc2c(n1)CN([S+](=O)([O-])c1ccccc1)CCN2	none
Nc1ncccc1CN1CCc2ncc(C(=O)NCCOc3ccccc3)n2CC1	none
Cc1noc(-c2ccc(OC(F)(F)F)cc2)c1C(=O)NCCCOC(C)C	none
CC(C)NC(=O)C1=NOC2CN(C(=O)C3CC3)CC12 (stereo not drawn)	none
CCN(CC)CCCNC(=O)c1cn2ccnc(-c3ccccc3)c2n1	none
COCC(=O)N[C@H]1C[C@@H](Cc2cc(-c3ccccc3)on2)C1(C)C	Pf Dd2 inh 7.94µM
